About 83,000 compounds went through this panel and 20% of them were active in at least one assay; those are over-represented in the sample as a whole.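 Values shown are percent growth following 48 h exposure of cells in 96-well plates to a single concentration of compound; below 10 was considered active.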 Activity calls are given as the source filed them.
What was measured:
Test in all cases: NCI-60 one-dose screen, 48 h (100 = growth as untreated, 0 = no growth, -100 = all killed)
Details in all cases: 10 µM unless noted
[1] = system: DU-145 prostate
[2] = system: K-562 leukemia
[3] = system: MALME-3M melanoma
[4] = system: MDA-MB-231 breast
[5] = system: RXF 393 renal
[6] = system: SF-268 CNS
[7] = system: SF-295 CNS
[8] = system: SF-539 CNS
[9] = system: UACC-257 melanoma
[10] = system: M14 melanoma

Structure (SMILES)	growth [1]	growth [2]	growth [3]	growth [4]	growth [5]	growth [6]	growth [7]	growth [8]	growth [9]	growth [10]
CC(C)(C)n1cc(-c2ccnc(NCCNS(=O)(=O)c3ccc(O)cc3)c2)c(-c2cccc(O)c2)n1	106% (inactive)	56.1% (inactive)	96.9% (inactive)	111% (inactive)	108% (inactive)	94.4% (inactive)	101% (inactive)	95.3% (inactive)	99.1% (inactive)	110% (inactive)
CC1CCN(C(=S)SCC(=O)NC(=O)c2ccccc2)CC1	107% (inactive)	97.1% (inactive)	95.5% (inactive)	117% (inactive)	136% (inactive)	100% (inactive)	105% (inactive)	99.2% (inactive)	102% (inactive)	109% (inactive)
O=C1/C=C/[C@@H](O)[C@@H]2C[C@@H](O)C[C@H]2/C=C/CCC[C@@H](O)CCO1	105% (inactive)	105% (inactive)	60.9% (inactive)	113% (inactive)	52.4% (inactive)	85.6% (inactive)	89.2% (inactive)	101% (inactive)	49.3% (inactive)	77.8% (inactive)
Cc1ccc2nc(NC(=O)CSc3nc(-c4ccccc4)c(C#N)c4nnnn34)sc2c1	119% (inactive)	97.8% (inactive)	109% (inactive)	113% (inactive)	120% (inactive)	113% (inactive)	103% (inactive)	100% (inactive)	108% (inactive)	99.5% (inactive)
Fc1ccc2[nH]cc(-c3nc(-c4c[nH]c5ccncc45)cs3)c2c1	-0.992% (active)	-41.7% (active)	-85.3% (active)	-59.8% (active)	-84.6% (active)	-31.5% (active)	-74.1% (active)	-92.6% (active)	-67.8% (active)	-66.4% (active)
Cc1cc2c(cc1C)N(C(=O)CCl)CC(=O)N2	78.6% (inactive)	2.9% (active)	9.7% (active)	51.3% (inactive)	31.2% (inactive)	60.9% (inactive)	99.5% (inactive)	93.2% (inactive)	59.5% (inactive)	55% (inactive)
CCN1C(=O)N(CC)C2C1NN=c1s/c(=C3\C(=O)N(CCC(C)C)c4ccccc43)c(=O)n12 (stereo not given)	7.36% (active)	11.6% (inactive)	51.3% (inactive)	5.92% (active)	33.2% (inactive)	50.8% (inactive)	8.08% (active)	-15.2% (active)	65% (inactive)	13.5% (inactive)
CC/C(Cc1ccccc1)=C(\c1ccc(OCCCN(C)C)cc1)c1ccc(OC(=O)NCc2ccccc2)cc1	73.9% (inactive)	-31.7% (active)	41.8% (inactive)	65.2% (inactive)	80% (inactive)	72.4% (inactive)	110% (inactive)	93% (inactive)	83.4% (inactive)	18.8% (inactive)
CCOC(=O)c1c(C)nc2c(c1N)/C(=C/c1ccc(OC)cc1)C(=O)N2Cc1ccccc1	60.7% (inactive)	46.5% (inactive)	64.5% (inactive)	57.8% (inactive)	71.4% (inactive)	62.3% (inactive)	68.7% (inactive)	87.5% (inactive)	49.6% (inactive)	71.3% (inactive)
NC(=O)c1c(NC(=O)c2cccc(C(F)(F)F)c2)sc2c1CCC(=O)C2	29.2% (inactive)	-2.81% (active)	-41% (active)	-45.5% (active)	-5.44% (active)	19% (inactive)	-12.9% (active)	-78.1% (active)	-6.24% (active)	-54% (active)
CN1CCN(CC(=O)Nc2ccc3ncnc(Nc4ccc(Oc5cccc(C(F)(F)F)c5)c(Cl)c4)c3c2)CC1	23.9% (inactive)	-27.3% (active)	-77.1% (active)	-58.1% (active)	-78.6% (active)	11.3% (inactive)	-44.7% (active)	-84.5% (active)	-56.1% (active)	-86.5% (active)
Nc1c(C(=O)Nc2cccc(Cl)c2)sc2nc3c(cc12)CCCC3	104% (inactive)	48.3% (inactive)	102% (inactive)	93.3% (inactive)	103% (inactive)	102% (inactive)	91.6% (inactive)	86.9% (inactive)	79.1% (inactive)	78.6% (inactive)
COc1ccc(Cn2cc(C(=O)N=Nc3c(O)[nH]c4c(C)cccc34)nn2)cc1	60.4% (inactive)	63.2% (inactive)	40.5% (inactive)	51% (inactive)	81.9% (inactive)	87.3% (inactive)	111% (inactive)	80.1% (inactive)	93.7% (inactive)	71.9% (inactive)
Cc1ccc(-c2nc(-c3cn(C)c4ncccc34)cs2)cc1	-56.4% [100 µM] (active)	10.3% [100 µM] (inactive)	-40% [100 µM] (active)	-14.6% [100 µM] (active)	-37.8% [100 µM] (active)	2.72% [100 µM] (active)	-42.2% [100 µM] (active)	-79% [100 µM] (active)	-7.24% [100 µM] (active)	-63.7% [100 µM] (active)
CCN(CC)CCCN1C(=O)c2c(c(C)c3c(oc4ccc(OC)cc43)c2C)C1=O	112% (inactive)	0.0716% (active)	97.1% (inactive)	99.5% (inactive)	70.3% (inactive)	98.6% (inactive)	110% (inactive)	91.8% (inactive)	103% (inactive)	104% (inactive)
C#CCO[C@H]1CC(CC#C)(CC#C)C(=O)[C@@H]2[C@H]1[C@H]1C[C@@H]3[C@@]4(C)CCC[C@@](C)(C(=O)OC)[C@@H]4CC[C@@]23C=C1C(C)C	97.7% (inactive)	88.9% (inactive)	-35.9% (active)	89.3% (inactive)	102% (inactive)	92.9% (inactive)	101% (inactive)	85.4% (inactive)	94.3% (inactive)	95.5% (inactive)
CC(=O)/C(=C/c1ccc([N+](=O)[O-])cc1)C(=O)c1ccccc1	92.6% (inactive)	31.3% (inactive)	89.1% (inactive)	91.4% (inactive)	74.2% (inactive)	76.1% (inactive)	93.3% (inactive)	102% (inactive)	76.3% (inactive)	79.8% (inactive)
O=C(N/N=C/c1cc(Cl)ccc1O)c1ccccc1Nc1ccnc(C(F)(F)F)c1	25.8% (inactive)	89.3% (inactive)	-18.7% (active)	50.4% (inactive)	58.3% (inactive)	18.3% (inactive)	28.9% (inactive)	-4.43% (active)	42.8% (inactive)	23.6% (inactive)
O=C1c2ccccc2C(=O)C1c1ccc(Br)cc1	118% (inactive)	104% (inactive)	88.8% (inactive)	89.4% (inactive)	121% (inactive)	113% (inactive)	90.5% (inactive)	104% (inactive)	110% (inactive)	109% (inactive)

Structure (SMILES)	growth [1]	growth [2]	growth [3]	growth [4]	growth [5]	growth [6]	growth [7]	growth [8]	growth [9]	growth [10]
O=C(/C=C/C12c3ccccc3C(c3ccccc31)C1C(=O)NC(=O)C12)c1ccc(Br)cc1 (stereo not given)	46.6% (inactive)	21.6% (inactive)	80.5% (inactive)	52.6% (inactive)	25.4% (inactive)	60.6% (inactive)	71% (inactive)	77.9% (inactive)	61.7% (inactive)	62.6% (inactive)
O=C(CCCCCCN1CC(=O)N2[C@H](c3ccc(Cl)cc3)c3[nH]c4ccccc4c3C[C@@H]2C1=O)NO	72.2% (inactive)	25.2% (inactive)	23% (inactive)	68.9% (inactive)	65.7% (inactive)	85.1% (inactive)	85.6% (inactive)	57% (inactive)	36.4% (inactive)	61.7% (inactive)
CCN(CC)CCCOc1ccc2ncnc(Nc3ccc(Oc4cccc(C(F)(F)F)c4)c(Cl)c3)c2c1	3.42% (active)	-28.6% (active)	-76.2% (active)	-42.2% (active)	-64.9% (active)	35.1% (inactive)	-61.7% (active)	-87.5% (active)	-60.5% (active)	-72% (active)
COc1ccc(C2=CC(c3cc(OC)c(OC)c(OC)c3)n3ncnc3N2)cc1 (stereo not given)	-24.7% (active)	9.56% (active)	75.8% (inactive)	8.42% (active)	71.1% (inactive)	31.4% (inactive)	13.5% (inactive)	-1.69% (active)	56.5% (inactive)	-2.18% (active)
O=c1c2c3c(sc2n2c(-c4cc(-c5ccccc5)no4)nnc2n1Cc1ccccc1)CCCC3	88.5% (inactive)	64.9% (inactive)	122% (inactive)	80.5% (inactive)	77.8% (inactive)	93.5% (inactive)	83.4% (inactive)	114% (inactive)	110% (inactive)	111% (inactive)
CNC(=O)c1ccccc1Nc1nc(Nc2cc(OC)c(OC)c(OC)c2)ncc1Br	9.08% (active)	8.02% (active)	-39.5% (active)	-3.87% (active)	-64.8% (active)	-32.7% (active)	-6.65% (active)	-79.2% (active)	-30.9% (active)	-52.9% (active)
CCN1C(=O)N(CC)C2C1NN=c1s/c(=C\c3cnc(C)n3C)c(=O)n12 (stereo not given)	5.42% (active)	15.5% (inactive)	29.8% (inactive)	43.8% (inactive)	-29.3% (active)	51.9% (inactive)	9.05% (active)	-20.2% (active)	29.7% (inactive)	4.96% (active)
O=[N+]([O-])c1cc(NS(=O)(=O)c2ccccc2)ccc1NS(=O)(=O)c1ccccc1	87.1% (inactive)	125% (inactive)	155% (inactive)	91% (inactive)	134% (inactive)	106% (inactive)	133% (inactive)	118% (inactive)	95% (inactive)	88.5% (inactive)
O=C(/C=C/c1ccc(Cl)cc1)c1cccc(OCCCOc2cccc(C(=O)/C=C/c3ccc(Cl)cc3)c2)c1	113% (inactive)	88.8% (inactive)	109% (inactive)	110% (inactive)	106% (inactive)	105% (inactive)	100% (inactive)	112% (inactive)	98.6% (inactive)	98.6% (inactive)
O=C(Nc1cc(Cl)ccc1O)c1cccc(Nc2ccnc(C(F)(F)F)c2)c1	54.9% (inactive)	7.05% (active)	53.1% (inactive)	34.1% (inactive)	65.8% (inactive)	55.2% (inactive)	2.92% (active)	48.1% (inactive)	32.3% (inactive)	38.5% (inactive)
COc1cc(/C=C/C(=O)/C=C(O)/C=C/c2ccc(OC(=O)C34CC5CC(CC(C5)C3)C4)c(OC)c2)ccc1OC(=O)C12CC3CC(CC(C3)C1)C2	113% (inactive)	106% (inactive)	97% (inactive)	103% (inactive)	106% (inactive)	95.6% (inactive)	99.2% (inactive)	95.2% (inactive)	112% (inactive)	102% (inactive)
CCN1C(=O)N(CC)C2C1NC(=S)N2/N=C/c1ccc(OC)cc1 (stereo not given)	78.5% (inactive)	20.1% (inactive)	54.4% (inactive)	69.5% (inactive)	59.8% (inactive)	71.8% (inactive)	42.1% (inactive)	55.2% (inactive)	61% (inactive)	29.9% (inactive)
Oc1c(CN2CCCC2)cc(CSCc2ccccc2)c2cccnc12	22.6% (inactive)	11% (inactive)	-2.43% (active)	26.4% (inactive)	31.3% (inactive)	11.9% (inactive)	5.5% (active)	-26.2% (active)	-16.7% (active)	-3.2% (active)
N#Cc1cncc(-c2ccc3ncnc(Nc4cccc(Cl)c4)c3c2)c1	63.4% (inactive)	87% (inactive)	76.8% (inactive)	66.6% (inactive)	45.9% (inactive)	68.5% (inactive)	76% (inactive)	78% (inactive)	72.6% (inactive)	83.8% (inactive)
COc1cc(/C=C2\CN(S(=O)(=O)c3ccccc3)C/C(=C\c3cc(CN4CCCCC4)c(O)c(OC)c3)C2=O)cc(CN2CCCCC2)c1O	-93% (active)	-9.62% (active)	-77.6% (active)	-67.8% (active)	-88.3% (active)	-20.7% (active)	76.5% (inactive)	-84.6% (active)	83.8% (inactive)	-75.2% (active)
CC1=C2[C@@H](CC1)[C@]1(C)O[C@@](C3CCCCC3)(C[C@H]1OC(=O)CO)[C@H]2OC(=O)/C=C/c1ccccc1	89.3% (inactive)	63.5% (inactive)	79.5% (inactive)	86.4% (inactive)	39.9% (inactive)	31.9% (inactive)	86.5% (inactive)	102% (inactive)	84.5% (inactive)	91.6% (inactive)
COc1cccc(/C=C/C(=O)c2cccc(Nc3nc(Nc4ccccc4)nc(Nc4ccccc4)n3)c2)c1	85.5% (inactive)	59.4% (inactive)	107% (inactive)	84.6% (inactive)	-38.8% (active)	95.3% (inactive)	71.4% (inactive)	96.5% (inactive)	114% (inactive)	89.4% (inactive)
C/C(=N\O)c1ccc(NC(=O)CSc2nnc(-c3cc(-c4ccc(S(C)(=O)=O)cc4)nc4ccccc34)n2-c2ccccc2)cc1	92.6% (inactive)	73.4% (inactive)	94.4% (inactive)	76.9% (inactive)	98.7% (inactive)	77.4% (inactive)	99.4% (inactive)	83.4% (inactive)	99.1% (inactive)	93% (inactive)
